# Experimental data published in PubChem BioAssay (Tox21).
# Where “and” joins values, the source holds several entries; their conditions need not be identical. Equal entries are not always repeated. Results filed as inconclusive are left out. A call without a number means that no potency is given here. Where a structure was tested more than once in an assay, its records may differ in their call. Calls of active or inactive are those of the source. Calls come from the whole dose curve; as a rule, active = well fitted curve in the direction sought with a large enough effect in the repeat runs; inconclusive = weak or mixed curves; inactive = no such curve, though single readings can be large; an effect the other way counts as inactive or inconclusive.
# How the values were obtained:
# [1] = A CellTox Green Cytotoxicity Assay to monitor cytotoxicity in HEK293 cells - 40 hour (AID 1224871); settings: CellTox Green fluorescence; series mostly up to 76.8 µM; note: nearly all actives have a fitted effect of over 45% in size
# How it was run: (§1)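 Seeding of HEK293 cells together with cytotoxicity dye preceded a 5 h incubation at 37 C/5% CO2. Test compounds in DMSO were then added and fluorescence monitored across 40 h.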
# [2] = qHTS RealTime-Glo MT Cell Viability Assay in HEK293 cells - 16 hour (AID 1224872); settings: RealTime-Glo luminescence; series mostly up to 76.8 µM; note: nearly all actives have a fitted effect of over 50% in size; note: potency is the fitted concentration of half-maximal effect
# How it was run: (§2)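 Viability tracked continuously by luminescence as live cells reduce a prosubstrate for NanoLuc; HEK293 cells preincubated 5 h, compound-treated at 37 C, and read at 0, 8, 16, 24, 32 and 40 h.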
# [3] = qHTS RealTime-Glo MT Cell Viability Assay in HepG2 cells - 8 hour (AID 1224873); settings: RealTime-Glo luminescence; series mostly up to 76.8 µM; note: nearly all actives have a fitted effect of over 55% in size
# How it was run: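 HepG2 cells mixed with RealTime-Glo MT reagents (NanoLuc plus cell-permeant prosubstrate) were seeded at 600 cells/well, incubated 5 h at 37 C/5% CO2, then pinned with compounds in DMSO; nonlytic luminescence tracked viability during 40 h treatment.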
# [4] = qHTS RealTime-Glo MT Cell Viability Assay in HEK293 cells - 40 hour (AID 1224874); settings: RealTime-Glo luminescence; max response: stronger effect = lower value; note: nearly all actives have a fitted effect of over 50% in size; note: potency is the fitted concentration of half-maximal effect
# How it was run: (§3)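 Tox21 screen in HEK293 using RealTime-Glo MT chemistry, with cells and reagent co-dispensed. Luminescence proportional to viable cell number was captured at intervals during 40 h compound exposure at 37 C.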
# [5] = A CellTox Green Cytotoxicity Assay to monitor cytotoxicity in HEK293 cells - 24 hour (AID 1224875); settings: CellTox Green fluorescence; series mostly up to 76.8 µM; note: nearly all actives have a fitted effect of over 45% in size
# How it was run: as §1
# [6] = A CellTox Green Cytotoxicity Assay to monitor cytotoxicity in HepG2 cells - 16 hour (AID 1224876); settings: CellTox Green fluorescence; series mostly up to 76.8 µM; note: nearly all actives have a fitted effect of over 45% in size
# How it was run: (§4)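 Nonlytic assay: viable cells exclude the dye, so fluorescence scales with cell death. HepG2 at 600 cells/well, compounds added after 5 h, signal read across 40 h.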
# [7] = qHTS RealTime-Glo MT Cell Viability Assay in HepG2 cells - 32 hour (AID 1224877); settings: RealTime-Glo luminescence; series mostly up to 76.8 µM; note: nearly all actives have a fitted effect of over 55% in size
# How it was run: (§5)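 Viability was tracked continuously by NanoLuc luminescence from prosubstrate reduced by living HepG2 cells, at successive time points over 40 h of compound exposure. Cells with reagent were preincubated 5 h at 37 °C before compound addition.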
# [8] = A CellTox Green Cytotoxicity Assay to monitor cytotoxicity in HepG2 cells - 24 hour (AID 1224878); settings: CellTox Green fluorescence; series mostly up to 76.8 µM; note: nearly all actives have a fitted effect of over 45% in size
# How it was run: as §4
# [9] = A CellTox Green Cytotoxicity Assay to monitor cytotoxicity in HepG2 cells - 40 hour (AID 1224879); settings: CellTox Green fluorescence; series mostly up to 76.8 µM; note: nearly all actives have a fitted effect of over 40% in size
# How it was run: as §4
# [10] = qHTS RealTime-Glo MT Cell Viability Assay in HEK293 cells - 0 hour (AID 1224880); settings: RealTime-Glo luminescence; series mostly up to 76.8 µM
# How it was run: as §3
# [11] = A CellTox Green Cytotoxicity Assay to monitor cytotoxicity in HEK293 cells - 32 hour (AID 1224881); settings: CellTox Green fluorescence; series mostly up to 76.8 µM; note: nearly all actives have a fitted effect of over 40% in size
# How it was run: as §1
# [12] = A CellTox Green Cytotoxicity Assay to monitor cytotoxicity in HepG2 cells - 0 hour (AID 1224882); settings: CellTox Green fluorescence; series mostly up to 76.8 µM; note: nearly all actives have a fitted effect of over 35% in size
# How it was run: as §4
# [13] = A CellTox Green Cytotoxicity Assay to monitor cytotoxicity in HepG2 cells - 32 hour (AID 1224883); settings: CellTox Green fluorescence; series mostly up to 76.8 µM; note: nearly all actives have a fitted effect of over 50% in size
# How it was run: as §4
# [14] = A CellTox Green Cytotoxicity Assay to monitor cytotoxicity in HEK293 cells - 8 hour (AID 1224884); settings: CellTox Green fluorescence; series mostly up to 76.8 µM; note: nearly all actives have a fitted effect of over 35% in size
# How it was run: as §1
# [15] = qHTS RealTime-Glo MT Cell Viability Assay in HepG2 cells - 16 hour (AID 1224885); settings: RealTime-Glo luminescence; series mostly up to 76.8 µM; note: nearly all actives have a fitted effect of over 50% in size
# How it was run: as §5
# [16] = qHTS RealTime-Glo MT Cell Viability Assay in HEK293 cells - 24 hour (AID 1224886); settings: RealTime-Glo luminescence; series mostly up to 76.8 µM; note: nearly all actives have a fitted effect of over 50% in size; note: potency is the fitted concentration of half-maximal effect
# How it was run: as §2
# [17] = qHTS RealTime-Glo MT Cell Viability Assay in HEK293 cells - 8 hour (AID 1224887); settings: RealTime-Glo luminescence; series mostly up to 76.8 µM
# How it was run: as §3
# [18] = A CellTox Green Cytotoxicity Assay to monitor cytotoxicity in HEK293 cells - 16 hour (AID 1224888); settings: CellTox Green fluorescence; series mostly up to 76.8 µM; note: nearly all actives have a fitted effect of over 35% in size
# How it was run: as §1
# [19] = qHTS RealTime-Glo MT Cell Viability Assay in HepG2 cells - 0 hour (AID 1224889); settings: RealTime-Glo luminescence; series mostly up to 76.8 µM; note: nearly all actives have a fitted effect of over 50% in size
# How it was run: as §5
# [20] = A CellTox Green Cytotoxicity Assay to monitor cytotoxicity in HepG2 cells - 8 hour (AID 1224890); settings: CellTox Green fluorescence; series mostly up to 76.8 µM; note: nearly all actives have a fitted effect of over 45% in size
# How it was run: as §4
smiles,measurement,setting,value
CC(C)(CO)CO,Potency,[1],inactive
same,Potency,[2],inactive
same,Potency,[3],inactive
same,max response,[4],3.9% (inactive) and 0.954% (inactive)
same,Potency,[5],inactive
same,Potency,[6],inactive
same,Potency,[7],inactive
same,Potency,[8],inactive
same,Potency,[9],inactive
same,Potency,[10],inactive
same,Potency,[11],inactive
same,Potency,[12],inactive
same,Potency,[13],inactive
same,Potency,[14],inactive
same,Potency,[15],inactive
same,Potency,[16],inactive
same,Potency,[17],inactive
same,Potency,[18],inactive
same,Potency,[19],inactive
same,Potency,[20],inactive
Cc1cccc(C)c1[N+](=O)[O-],Potency,[1],inactive
same,Potency,[2],inactive
same,Potency,[3],inactive
same,max response,[4],-0.329% (inactive)
same,Potency,[5],inactive
same,Potency,[6],inactive
same,Potency,[7],inactive
same,Potency,[8],inactive
same,Potency,[9],inactive
same,Potency,[10],inactive
same,Potency,[11],inactive
same,Potency,[12],inactive
same,Potency,[13],inactive
same,Potency,[14],inactive
same,Potency,[15],inactive
same,Potency,[16],inactive
same,Potency,[17],inactive
same,Potency,[18],inactive
same,Potency,[19],inactive
same,Potency,[20],inactive
CCCCCC(C)=O,Potency,[1],inactive
same,Potency,[2],inactive
same,Potency,[3],inactive
same,max response,[4],0.796% (inactive) and 0.918% (inactive)
same,Potency,[5],inactive
same,Potency,[6],inactive
same,Potency,[7],inactive
same,Potency,[8],inactive
same,Potency,[9],inactive
same,Potency,[10],inactive
same,Potency,[11],inactive
same,Potency,[12],inactive
same,Potency,[13],inactive
same,Potency,[14],inactive
same,Potency,[15],inactive
same,Potency,[16],inactive
same,Potency,[17],inactive
same,Potency,[18],inactive
same,Potency,[19],inactive
same,Potency,[20],inactive
COc1cc(NC(=O)CC(C)=O)c(OC)cc1Cl,Potency,[1],inactive
same,Potency,[2],inactive and 21.9 µM (active)
same,Potency,[3],inactive
same,Potency,[4],12.3 µM (active)
same,max response,[4],-13.4% (inactive)
same,Potency,[5],inactive
same,Potency,[6],inactive
same,Potency,[7],inactive
same,Potency,[8],inactive
same,Potency,[9],inactive
same,Potency,[10],inactive
same,Potency,[11],inactive
same,Potency,[12],inactive
same,Potency,[13],inactive
same,Potency,[14],inactive
same,Potency,[15],inactive
same,Potency,[16],inactive and 21.9 µM (active)
same,Potency,[17],inactive
same,Potency,[18],inactive
same,Potency,[19],inactive
same,Potency,[20],inactive
CCc1cccc(O)c1,Potency,[1],inactive
same,Potency,[2],inactive
same,Potency,[3],inactive
same,max response,[4],-1.01% (inactive) and 0% (inactive)
same,Potency,[5],inactive
same,Potency,[6],inactive
same,Potency,[7],inactive
same,Potency,[8],inactive
same,Potency,[9],inactive
same,Potency,[10],inactive
same,Potency,[11],inactive
same,Potency,[12],inactive
same,Potency,[13],inactive
same,Potency,[14],inactive
same,Potency,[15],inactive
same,Potency,[16],inactive
same,Potency,[17],inactive
same,Potency,[18],inactive
same,Potency,[19],inactive
same,Potency,[20],inactive
CCc1cccc(CC)c1N,Potency,[1],inactive
same,Potency,[2],inactive
same,Potency,[3],inactive
same,max response,[4],1.74% (inactive) and 8.01% (inactive)
same,Potency,[5],inactive
same,Potency,[6],inactive
same,Potency,[7],inactive
same,Potency,[8],inactive
same,Potency,[9],inactive
same,Potency,[10],inactive
same,Potency,[11],inactive
same,Potency,[12],inactive
same,Potency,[13],inactive
same,Potency,[14],inactive
same,Potency,[15],inactive
same,Potency,[16],inactive
same,Potency,[17],inactive
same,Potency,[18],inactive
same,Potency,[19],inactive
same,Potency,[20],inactive
OCc1ccc(Cl)cc1Cl,Potency,[1],inactive
same,Potency,[2],inactive
same,Potency,[3],inactive
same,max response,[4],3.27% (inactive) and 4.82% (inactive)
same,Potency,[5],inactive
same,Potency,[6],inactive
same,Potency,[7],inactive
same,Potency,[8],inactive
same,Potency,[9],inactive
same,Potency,[10],inactive
same,Potency,[11],inactive
same,Potency,[12],inactive
same,Potency,[13],inactive
same,Potency,[14],inactive
same,Potency,[15],inactive
same,Potency,[16],inactive
same,Potency,[17],inactive
same,Potency,[18],inactive
same,Potency,[19],inactive
same,Potency,[20],inactive
COC(=O)OC,Potency,[1],inactive
same,Potency,[2],inactive
same,Potency,[3],inactive
same,max response,[4],8.45% (inactive) and 1.69% (inactive)
same,Potency,[5],inactive
same,Potency,[6],inactive
same,Potency,[7],inactive
same,Potency,[8],inactive
same,Potency,[9],inactive
same,Potency,[10],inactive
same,Potency,[11],inactive
same,Potency,[12],inactive
same,Potency,[13],inactive
same,Potency,[14],inactive
same,Potency,[15],inactive
same,Potency,[16],inactive
same,Potency,[17],inactive
same,Potency,[18],inactive
same,Potency,[19],inactive
same,Potency,[20],inactive
COc1ccc([C@@H]2CC(=O)c3c(O)cc(O[C@@H]4O[C@H](CO[C@@H]5O[C@@H](C)[C@H](O)[C@@H](O)[C@H]5O)[C@@H](O)[C@H](O)[C@H]4O)cc3O2)cc1OC,Potency,[1],inactive
same,Potency,[2],inactive
same,Potency,[3],inactive
same,max response,[4],14.9% (inactive) and 7.9% (inactive)
same,Potency,[5],inactive
same,Potency,[6],inactive
same,Potency,[7],inactive
same,Potency,[8],inactive
same,Potency,[9],inactive
same,Potency,[10],inactive
same,Potency,[11],inactive
same,Potency,[12],inactive
same,Potency,[13],inactive
same,Potency,[14],inactive
same,Potency,[15],inactive
same,Potency,[16],inactive
same,Potency,[17],inactive
same,Potency,[18],inactive
same,Potency,[19],inactive
same,Potency,[20],inactive
Cc1cc(CC(=O)O)n(C)c1C(=O)c1ccc(Cl)cc1,Potency,[1],inactive
same,Potency,[2],inactive
same,Potency,[3],inactive
same,max response,[4],-0.154% (inactive) and 2.14% (inactive)
same,Potency,[5],inactive
same,Potency,[6],inactive
same,Potency,[7],inactive
same,Potency,[8],inactive
same,Potency,[9],inactive
same,Potency,[10],inactive
same,Potency,[11],inactive
same,Potency,[12],inactive
same,Potency,[13],inactive
same,Potency,[14],inactive
same,Potency,[15],inactive
same,Potency,[16],inactive
same,Potency,[17],inactive
same,Potency,[18],inactive
same,Potency,[19],inactive
same,Potency,[20],inactive
O=[N+]([O-])c1ccccc1C(F)(F)F,Potency,[1],inactive
same,Potency,[2],inactive
same,Potency,[3],inactive
same,max response,[4],3.79% (inactive) and 8.48% (inactive)
same,Potency,[5],inactive
same,Potency,[6],inactive
same,Potency,[7],inactive
same,Potency,[8],inactive
same,Potency,[9],inactive
same,Potency,[10],inactive
same,Potency,[11],inactive
same,Potency,[12],inactive
same,Potency,[13],inactive
same,Potency,[14],inactive
same,Potency,[15],inactive
same,Potency,[16],inactive
same,Potency,[17],inactive
same,Potency,[18],inactive
same,Potency,[19],inactive
same,Potency,[20],inactive
